According to ChEMBL document CHEMBL1961873, “Compounds: GSK PKIS; Assays: Nanosyn kinase panel” (2012):

Test system: Platelet-derived growth factor receptor alpha (Homo sapiens), P16234 [T674I]
Conditions: at 0.1 µM

Chain of Platelet-derived growth factor receptor alpha (Homo sapiens), P16234 [T674I] (P16234 whole entry T674I): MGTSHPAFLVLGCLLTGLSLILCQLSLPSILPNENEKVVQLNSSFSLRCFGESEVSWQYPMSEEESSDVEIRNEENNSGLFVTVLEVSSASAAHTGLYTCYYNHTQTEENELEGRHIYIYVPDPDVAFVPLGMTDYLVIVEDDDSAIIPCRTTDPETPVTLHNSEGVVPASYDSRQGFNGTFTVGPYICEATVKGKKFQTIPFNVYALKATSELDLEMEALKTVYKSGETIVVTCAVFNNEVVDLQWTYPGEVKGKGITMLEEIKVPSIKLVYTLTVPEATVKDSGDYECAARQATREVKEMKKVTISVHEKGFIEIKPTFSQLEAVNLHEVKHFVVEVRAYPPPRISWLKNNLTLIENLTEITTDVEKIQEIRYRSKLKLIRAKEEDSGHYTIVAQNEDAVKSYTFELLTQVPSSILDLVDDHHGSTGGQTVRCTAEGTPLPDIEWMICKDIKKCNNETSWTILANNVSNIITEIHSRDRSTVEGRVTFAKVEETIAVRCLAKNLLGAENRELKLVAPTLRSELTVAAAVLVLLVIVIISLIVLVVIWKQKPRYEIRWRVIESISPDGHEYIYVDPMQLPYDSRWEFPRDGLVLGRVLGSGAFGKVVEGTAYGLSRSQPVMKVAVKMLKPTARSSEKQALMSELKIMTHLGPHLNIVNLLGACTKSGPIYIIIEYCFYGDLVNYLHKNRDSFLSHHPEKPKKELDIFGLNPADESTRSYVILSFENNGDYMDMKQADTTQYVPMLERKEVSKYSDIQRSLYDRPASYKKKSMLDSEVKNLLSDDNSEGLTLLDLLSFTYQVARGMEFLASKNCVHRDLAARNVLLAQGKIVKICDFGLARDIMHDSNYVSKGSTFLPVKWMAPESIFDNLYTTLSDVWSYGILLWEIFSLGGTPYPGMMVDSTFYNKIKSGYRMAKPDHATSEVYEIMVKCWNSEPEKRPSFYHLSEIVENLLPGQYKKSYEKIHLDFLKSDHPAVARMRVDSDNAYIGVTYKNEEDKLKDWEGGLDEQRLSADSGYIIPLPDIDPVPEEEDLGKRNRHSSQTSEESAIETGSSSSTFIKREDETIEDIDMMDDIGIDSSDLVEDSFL

Compound	inhibition
Cc1nnc(-c2ccc(C)c(-c3ccc(C(=O)NCc4ccc(Cl)cc4)cc3)c2)o1	6.19%
Cc1ccc(C(=O)NC(C)C)cc1-c1ccc(C(=O)NCC2CC2)cc1	1.13%
O=C(Nc1ccc(Oc2ccc3[nH]c(NC(=O)c4ccccc4)nc3c2)cc1)Nc1cc(C(F)(F)F)ccc1F	13%
COc1cc(C)c(N(C)C(=O)CN(C)C)cc1Nc1nc(Nc2cccc(F)c2C(N)=O)c2cc[nH]c2n1	1.14%
CN(C)c1ccc2c(c1)/C(=C/Nc1ccc(S(N)(=O)=O)cc1)C(=O)N2	3.45%
c1ccc(Oc2ccc(Nc3ncc(-c4ccccc4)o3)cc2)cc1	4.06%
COc1cccc(-n2cnc3c(N/N=C/c4ccncc4)ncnc32)c1	2.14%
Fc1ccc(-c2ncn(C3CCNCC3)c2-c2ccnc(Oc3ccc(Oc4ccccc4)cc3)n2)cc1	2.85%
O=C(NCC1CC1)c1ccc(-c2cccc(C(=O)NC3CC3)c2)cc1	4.42%
N#Cc1ccc(Oc2nccc(-c3c(-c4ccc(F)cc4)ncn3C3CCNCC3)n2)cc1	3.29%
COc1ccc2cc(-c3c(-c4ccncc4)nc(-c4ccc(S(C)(=O)=O)cc4C)n3C)ccc2c1	7.17%
C/C(Nc1ccc(S(N)(=O)=O)cc1)=C1/C(=O)Nc2ccccc21	34.4%
Fc1ccc(-c2c(-c3ccncc3)nc3n2CCS3)cc1	3.55%
C#Cc1cccc(Nc2ncnc3ccc(OCCCCNCCS(C)(=O)=O)cc23)c1	8.07%
COc1ccc2ncn(-c3cc(O[C@H](C)c4ccccc4Cl)c(C(N)=O)s3)c2c1	0.85%
Fc1ccc(-c2nc3n(c2-c2ccncc2)CCS3)cc1	5.4%
CCS(=O)(=O)c1ccc(OC)c(Nc2ncc(-c3cccc(-c4ccccc4F)c3)o2)c1	3.61%
Nc1nccc(-c2c(-c3ccc(F)cc3)ncn2C2CCC(O)CC2)n1 (centres undefined)	0.95%

Test system: Platelet-derived growth factor receptor alpha (Homo sapiens), P16234 [T674I]
Conditions: at 1 µM

Compound	inhibition
CCC(=O)Nc1ccc(C)c(-c2ccc(C(=O)NCC3CC3)cc2)c1	4.6%
CN(C)CCOc1ccc(-c2cc(-c3ccc4c(c3)CCC4=NO)c(-c3ccncc3)o2)cc1	2.19%
c1ccc(-c2n[nH]cc2-c2ccnc(-c3ccc(OCCN4CCOCC4)cc3)c2)nc1	-0.97%
COc1cccc(/C=N/Nc2ncnc3c2cnn3-c2cccc(OC)c2)c1	6.59%
NCc1ccc(-n2c(-c3nonc3N)nc3cnccc32)cc1	17.7%
Cc1ccc(C(=O)NC2CCC2)cc1-c1ccc(C(=O)NCC2CC2)cc1	3.17%
COc1cc(Nc2ncc3c(C)nc(-c4cccc(Oc5ccccc5)c4)n3n2)cc(OC)c1OC	1.96%
Fc1ccc(-c2ncn(C3CCNCC3)c2-c2ccnc(Oc3ccc(F)c(F)c3)n2)cc1	7.95%
COC(=O)Nc1nc2ccc(Sc3ccc(NC(=O)Nc4cc(C(F)(F)F)ccc4F)cc3)cc2[nH]1	74.8%
NC(=O)c1cc(-c2ccc(F)cc2)cc(-c2ccncc2)c1N	7.19%
CN(C)CCCNc1nccc(-c2c(-c3ccc(F)cc3)nn3cc(C(F)(F)F)ccc23)n1	4.87%
CCc1nccc2c1nc(-c1nonc1N)n2CC	0.49%
COc1ccc(-c2ccc3c(NC(=O)C4CC4)n[nH]c3n2)cc1	7.13%
O=C1Nc2ccc(I)cc2C1=Cc1cc(Br)c(O)c(Br)c1	5.91%
O=C(Nc1n[nH]c2nc(-c3ccc(O)cc3)c(Br)cc12)C1CC1	24.4%
CS(=O)(=O)CCNCc1cc(-c2cc3c(Nc4ccc(OCc5cccc(F)c5)c(Cl)c4)ncnc3s2)cs1	11.1%
Cc1nnc(-c2ccc(C)c(-c3ccc(C(=O)NCc4ccc(Cl)cc4)cc3)c2)o1	6%
Cc1ccc(C(=O)NC(C)C)cc1-c1ccc(C(=O)NCC2CC2)cc1	4.14%
O=C(Nc1ccc(Oc2ccc3[nH]c(NC(=O)c4ccccc4)nc3c2)cc1)Nc1cc(C(F)(F)F)ccc1F	83.1%
COc1cc(C)c(N(C)C(=O)CN(C)C)cc1Nc1nc(Nc2cccc(F)c2C(N)=O)c2cc[nH]c2n1	-0.57%
CN(C)c1ccc2c(c1)/C(=C/Nc1ccc(S(N)(=O)=O)cc1)C(=O)N2	28.2%
c1ccc(Oc2ccc(Nc3ncc(-c4ccccc4)o3)cc2)cc1	10%
COc1cccc(-n2cnc3c(N/N=C/c4ccncc4)ncnc32)c1	18.3%
Fc1ccc(-c2ncn(C3CCNCC3)c2-c2ccnc(Oc3ccc(Oc4ccccc4)cc3)n2)cc1	6.65%
O=C(NCC1CC1)c1ccc(-c2cccc(C(=O)NC3CC3)c2)cc1	0.5%
N#Cc1ccc(Oc2nccc(-c3c(-c4ccc(F)cc4)ncn3C3CCNCC3)n2)cc1	8.12%
